Data taken from the supplement of paper PMC6555819.

Assays:
Experiment in all cases: PBM binding z-score (relative to random genomic background probes); higher = stronger binding; sequences stand for … in GC…GCGATTGACAGCGTAGAATGAAGG
[1] = test system: PPARg:RXRa DBDmut IVT, anti-RXR (DBD mutation: RXRa K156A/R161A, NR concentration 270 nM, RXRa partner concentration 90 nM)
Summary of the method: (§1)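 The probes on custom Agilent 4×180K protein-binding microarrays were double-stranded, with 34-nt variable regions bearing direct-repeat seeds, single-nucleotide variants, half-site ablations and random human genomic background sequences. Incubation lasted 1 h with ligand-free nuclear receptor dimers in PBS pH 7.4, 2% milk, 0.02% Triton X-100, 1 mM DTT, 0.2 mg/mL BSA and 0.4 mg/ml salmon testes DNA. Antibodies against each partner (one per run) detected bound dimers, and fluorescence scans were regression-normalized. Binding z-scores take the random background probes as reference.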

[2] = test system: PPARg:RXRa IVT, anti-PPARg (NR concentration 270 nM, RXRa partner concentration 90 nM)
Summary of the method: as §1

[3] = test system: PPARg DBDmut:RXRa IVT, anti-PPARg (DBD mutation: PPARg1 K132A/R137A, NR concentration 270 nM, RXRa partner concentration 90 nM)
Summary of the method: as §1

[4] = test system: PPARg DBDmut IVT, anti-PPARg (DBD mutation: PPARg1 K132A/R137A, NR concentration 270 nM)
Summary of the method: as §1

[5] = test system: PPARg homodimer (NR concentration 180 nM)
Summary of the method: as §1

[6] = test system: PXR:RXRa (NR concentration 270 nM, RXRa partner concentration 90 nM)
Summary of the method: as §1

[7] = test system: PXR homodimer (NR concentration 270 nM)
Summary of the method: as §1

[8] = test system: RARa:RXR (NR concentration 270 nM, RXRa partner concentration 90 nM)
Summary of the method: as §1

[9] = test system: RARa homodimer (NR concentration 270 nM)
Summary of the method: as §1

[10] = test system: RARb:RXRa (NR concentration 270 nM, RXRa partner concentration 90 nM)
Summary of the method: as §1

Sequence | PBM binding z-score [1] | PBM binding z-score [2] | PBM binding z-score [3] | PBM binding z-score [4] | PBM binding z-score [5] | PBM binding z-score [6] | PBM binding z-score [7] | PBM binding z-score [8] | PBM binding z-score [9] | PBM binding z-score [10]
CCTAGCAGGCCAGGTTCACTCAAGCATTTCGCTT | 0.866 | -0.316 | -1.77 | -0.982 | -0.179 | 0.776 | 0.391 | 0.488 | -0.298 | 0.579
CCTCGGAGGACAACAGGAGGTCAAAGCTGCCAGA | 0.133 | 1.07 | -0.509 | -2.06 | 2.31 | 4.04 | 1.35 | 4.12 | 0.524 | 3.25
TCTGCTTGGTCAACGATGGTCAGCTAATCTGCTA | 0.689 | 0.425 | 0.225 | -0.53 | -0.633 | -0.0602 | -0.841 | 0.401 | -1.62 | 1.17
ATCGAAAGGTCGTGAGGTGAGTACACAGAAAGGC | 0.432 | 2.33 | 1.04 | 0.897 | 2.45 | 3.57 | 0.557 | 4.33 | 0.76 | 3.91
CCTTACGGGTCACTGACAGCTTATAGCATTTGGA | 3.83 | 3.59 | 0.471 | 0.264 | 2.05 | 2.79 | -0.111 | 3.44 | 1.14 | 3.84
TCTGCTATGTCAACGATGGTCAGCTAATCTGCTA | 0.814 | -0.00611 | 0.00527 | -0.18 | -1.25 | -0.217 | -1.19 | -0.446 | -1.27 | 0.575
CCTACTGGGCCATTCAGAGGTTATTGATCATATG | 4.41 | 3.71 | 0.418 | 0.252 | 0.658 | 0.724 | 0.159 | 0.877 | 0.171 | 0.712
AAATGTAGGTTAAGGGTCATTCAGGTTGGTTCGC | 8.02 | 8.07 | 2.18 | 2.05 | 3.58 | 5.32 | 2.61 | 5.42 | 2.02 | 3.7
CATAGTTGGTCAAGGTCACACACGCTATAGGTAC | 1.92 | 3.93 | 1.23 | 1.92 | 3.69 | 4.35 | 2.19 | 4.44 | 1.85 | 4.04
ATCTAAAGGTCGAAGGTGAGTATACCCACCCGAA | 0.448 | 2.65 | 1.07 | 0.686 | 1.22 | 2.87 | 0.401 | 4.15 | 0.981 | 3.76
ACTCGGAGGATAAAGGTCAGAGCTACGCCAGTGA | 0.595 | 3.02 | -0.0489 | 0.296 | 4.61 | 3.25 | 0.221 | 4.24 | 2.08 | 4.01
AGTCAAAGTTCAGGACGAGGTAAAGTAAAGCACG | 0.127 | 1.81 | 0.318 | 0.49 | 2.36 | 2.86 | 1.28 | 2.84 | 1.52 | 4.33
